Targets with a hit are over-represented here; the source holds about 8,800 in all. About 0.5% of all pairs of compound and target were hits.
compound: NC(=O)Nc1cc(-c2cccc(F)c2)sc1C(=O)N[C@H]1CCCNC1; assay: log2 fold change, soluble protein after heating vs DMSO (PISA); higher = thermal stabilisation; K562 lysate, 10 uM; active = over 0.2 and 3.5 SD of the protein, either way, in both replicates (recomputed)
How it was run: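 K562 pellets were dounce-homogenised in PBS pH 7.4 with 1 mM MgCl2, and the crude extract at 1 mg/mL protein was treated with 10 μM compound for 30 min. Aliquots were heated for 3 min across 48°C-58°C, pooled, and brought to 0.5% NP-40 at 4°C; soluble protein was the supernatant after 21,000xg for 90 min. Soluble protein was quantified by TMTpro 16plex LC-MS/MS with channel sums equalised, and reported as log2 fold change in thermal stability against DMSO controls, with values from duplicates.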

UniProt Q08380, sequence (Q08380 whole entry, looked up): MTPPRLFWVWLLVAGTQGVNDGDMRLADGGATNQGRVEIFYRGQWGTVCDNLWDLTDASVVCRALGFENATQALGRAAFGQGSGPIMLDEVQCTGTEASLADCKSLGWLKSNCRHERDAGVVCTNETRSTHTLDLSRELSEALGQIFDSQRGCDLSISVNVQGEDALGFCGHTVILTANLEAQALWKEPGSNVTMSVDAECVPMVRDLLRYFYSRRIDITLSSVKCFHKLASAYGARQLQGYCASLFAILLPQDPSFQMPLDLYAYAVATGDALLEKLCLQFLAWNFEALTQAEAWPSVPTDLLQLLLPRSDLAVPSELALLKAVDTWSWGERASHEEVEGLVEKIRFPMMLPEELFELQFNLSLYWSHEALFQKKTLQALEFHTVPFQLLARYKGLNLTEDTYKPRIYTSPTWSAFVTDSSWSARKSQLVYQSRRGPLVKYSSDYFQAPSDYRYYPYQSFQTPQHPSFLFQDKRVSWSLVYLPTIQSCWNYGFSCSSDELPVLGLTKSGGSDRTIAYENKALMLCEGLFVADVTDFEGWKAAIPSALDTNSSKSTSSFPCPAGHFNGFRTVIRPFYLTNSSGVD
UniProt P40692, sequence (P40692 whole entry, looked up): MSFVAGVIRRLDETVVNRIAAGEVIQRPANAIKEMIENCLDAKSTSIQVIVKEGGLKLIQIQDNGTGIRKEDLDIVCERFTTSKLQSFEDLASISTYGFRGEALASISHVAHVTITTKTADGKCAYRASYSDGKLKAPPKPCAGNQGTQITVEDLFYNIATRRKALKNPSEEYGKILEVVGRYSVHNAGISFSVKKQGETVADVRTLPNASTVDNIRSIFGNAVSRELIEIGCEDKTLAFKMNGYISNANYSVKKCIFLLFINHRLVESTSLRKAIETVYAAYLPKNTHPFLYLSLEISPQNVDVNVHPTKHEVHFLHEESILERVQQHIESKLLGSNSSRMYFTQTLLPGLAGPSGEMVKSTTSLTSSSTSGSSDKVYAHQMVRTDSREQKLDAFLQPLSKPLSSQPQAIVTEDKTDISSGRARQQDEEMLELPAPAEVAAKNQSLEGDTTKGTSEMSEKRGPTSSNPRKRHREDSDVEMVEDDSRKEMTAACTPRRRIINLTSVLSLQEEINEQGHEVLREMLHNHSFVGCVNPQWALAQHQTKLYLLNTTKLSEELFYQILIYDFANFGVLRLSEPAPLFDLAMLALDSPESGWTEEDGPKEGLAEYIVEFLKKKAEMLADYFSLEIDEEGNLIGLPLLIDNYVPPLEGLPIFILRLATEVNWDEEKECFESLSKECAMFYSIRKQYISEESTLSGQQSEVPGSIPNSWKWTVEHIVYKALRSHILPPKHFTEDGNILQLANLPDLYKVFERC
UniProt O14733, sequence (O14733 whole entry, looked up): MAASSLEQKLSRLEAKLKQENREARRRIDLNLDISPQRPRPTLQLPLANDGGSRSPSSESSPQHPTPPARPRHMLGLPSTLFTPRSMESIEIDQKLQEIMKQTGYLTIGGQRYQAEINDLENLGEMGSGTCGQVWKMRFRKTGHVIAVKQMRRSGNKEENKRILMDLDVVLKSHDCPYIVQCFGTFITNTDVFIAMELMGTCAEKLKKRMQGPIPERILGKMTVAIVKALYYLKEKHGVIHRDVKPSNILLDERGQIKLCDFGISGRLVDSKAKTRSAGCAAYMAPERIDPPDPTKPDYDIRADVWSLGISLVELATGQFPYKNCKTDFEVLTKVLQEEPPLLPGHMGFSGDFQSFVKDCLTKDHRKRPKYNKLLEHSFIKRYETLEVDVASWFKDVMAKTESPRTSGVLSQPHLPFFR
UniProt Q96G25, sequence (Q96G25 whole entry, looked up): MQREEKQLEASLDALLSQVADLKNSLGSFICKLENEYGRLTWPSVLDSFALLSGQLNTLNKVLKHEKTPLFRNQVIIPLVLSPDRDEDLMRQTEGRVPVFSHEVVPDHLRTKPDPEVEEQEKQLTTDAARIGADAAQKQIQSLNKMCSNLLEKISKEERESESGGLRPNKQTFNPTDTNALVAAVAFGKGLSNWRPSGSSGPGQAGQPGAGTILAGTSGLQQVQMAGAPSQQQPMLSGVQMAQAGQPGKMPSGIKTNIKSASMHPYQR
UniProt P49917, sequence (P49917 whole entry, looked up): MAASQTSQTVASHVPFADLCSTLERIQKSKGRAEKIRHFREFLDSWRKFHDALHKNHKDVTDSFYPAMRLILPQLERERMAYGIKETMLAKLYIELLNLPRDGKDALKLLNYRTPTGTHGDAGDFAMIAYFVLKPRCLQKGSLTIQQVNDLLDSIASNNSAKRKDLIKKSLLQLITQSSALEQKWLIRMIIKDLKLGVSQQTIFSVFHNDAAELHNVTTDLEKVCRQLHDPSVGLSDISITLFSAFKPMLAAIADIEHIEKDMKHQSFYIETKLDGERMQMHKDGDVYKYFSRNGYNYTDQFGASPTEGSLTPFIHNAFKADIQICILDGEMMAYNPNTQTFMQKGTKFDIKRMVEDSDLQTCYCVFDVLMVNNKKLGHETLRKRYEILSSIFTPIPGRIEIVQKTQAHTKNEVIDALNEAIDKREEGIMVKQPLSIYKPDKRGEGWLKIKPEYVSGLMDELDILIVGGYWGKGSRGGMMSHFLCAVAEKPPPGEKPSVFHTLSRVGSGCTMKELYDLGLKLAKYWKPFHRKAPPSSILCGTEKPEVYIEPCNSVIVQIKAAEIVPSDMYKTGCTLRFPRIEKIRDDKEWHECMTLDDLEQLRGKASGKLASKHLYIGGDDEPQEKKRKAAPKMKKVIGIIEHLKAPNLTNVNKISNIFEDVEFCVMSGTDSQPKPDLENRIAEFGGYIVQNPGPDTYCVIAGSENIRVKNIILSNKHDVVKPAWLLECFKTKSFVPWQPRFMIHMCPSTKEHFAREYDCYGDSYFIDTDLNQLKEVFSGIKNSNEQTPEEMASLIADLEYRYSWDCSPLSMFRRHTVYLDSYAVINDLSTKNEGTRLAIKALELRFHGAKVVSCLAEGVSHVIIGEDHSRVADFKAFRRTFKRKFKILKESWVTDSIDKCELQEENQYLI
UniProt Q8N5J2, sequence (Q8N5J2 whole entry, looked up): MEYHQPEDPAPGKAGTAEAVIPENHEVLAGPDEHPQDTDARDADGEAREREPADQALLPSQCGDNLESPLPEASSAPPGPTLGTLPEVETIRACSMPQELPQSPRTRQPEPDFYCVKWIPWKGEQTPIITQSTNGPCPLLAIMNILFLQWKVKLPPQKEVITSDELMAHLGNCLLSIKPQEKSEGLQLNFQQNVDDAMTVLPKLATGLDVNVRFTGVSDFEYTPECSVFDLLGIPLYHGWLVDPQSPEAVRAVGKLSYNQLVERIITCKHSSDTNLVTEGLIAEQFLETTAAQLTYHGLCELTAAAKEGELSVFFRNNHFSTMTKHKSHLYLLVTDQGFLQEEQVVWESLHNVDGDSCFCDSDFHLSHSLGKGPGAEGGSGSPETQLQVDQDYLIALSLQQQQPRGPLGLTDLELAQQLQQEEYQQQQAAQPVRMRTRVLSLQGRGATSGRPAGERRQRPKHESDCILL
UniProt Q16644, sequence (Q16644 whole entry, looked up): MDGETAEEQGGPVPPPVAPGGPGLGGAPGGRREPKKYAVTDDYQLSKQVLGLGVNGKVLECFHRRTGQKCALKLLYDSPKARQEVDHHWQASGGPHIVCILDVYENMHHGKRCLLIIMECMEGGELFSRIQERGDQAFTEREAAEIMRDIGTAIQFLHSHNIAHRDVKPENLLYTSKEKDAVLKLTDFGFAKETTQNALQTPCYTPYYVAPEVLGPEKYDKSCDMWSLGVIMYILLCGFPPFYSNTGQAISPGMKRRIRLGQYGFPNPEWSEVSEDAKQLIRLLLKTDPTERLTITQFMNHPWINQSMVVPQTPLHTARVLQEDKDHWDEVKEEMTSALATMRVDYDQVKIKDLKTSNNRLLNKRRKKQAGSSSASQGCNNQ
UniProt Q9H089, sequence (Q9H089 whole entry, looked up): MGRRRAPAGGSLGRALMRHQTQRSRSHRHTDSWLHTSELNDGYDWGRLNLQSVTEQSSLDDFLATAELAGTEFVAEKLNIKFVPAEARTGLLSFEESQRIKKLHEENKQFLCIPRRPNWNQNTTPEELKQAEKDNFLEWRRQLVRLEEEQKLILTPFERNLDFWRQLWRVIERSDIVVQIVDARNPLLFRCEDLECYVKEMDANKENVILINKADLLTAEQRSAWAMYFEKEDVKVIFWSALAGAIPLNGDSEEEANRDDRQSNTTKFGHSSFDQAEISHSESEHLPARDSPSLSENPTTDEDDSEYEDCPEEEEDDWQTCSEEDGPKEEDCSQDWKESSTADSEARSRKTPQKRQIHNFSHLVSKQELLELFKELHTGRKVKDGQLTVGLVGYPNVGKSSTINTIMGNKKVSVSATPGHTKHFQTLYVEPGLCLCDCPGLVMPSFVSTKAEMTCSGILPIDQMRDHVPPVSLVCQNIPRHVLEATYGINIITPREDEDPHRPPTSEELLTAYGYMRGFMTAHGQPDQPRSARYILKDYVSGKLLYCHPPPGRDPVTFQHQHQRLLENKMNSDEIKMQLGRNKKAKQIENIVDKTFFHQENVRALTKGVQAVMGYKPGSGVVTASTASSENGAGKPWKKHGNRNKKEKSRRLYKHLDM
UniProt O95297, sequence (O95297 whole entry, looked up): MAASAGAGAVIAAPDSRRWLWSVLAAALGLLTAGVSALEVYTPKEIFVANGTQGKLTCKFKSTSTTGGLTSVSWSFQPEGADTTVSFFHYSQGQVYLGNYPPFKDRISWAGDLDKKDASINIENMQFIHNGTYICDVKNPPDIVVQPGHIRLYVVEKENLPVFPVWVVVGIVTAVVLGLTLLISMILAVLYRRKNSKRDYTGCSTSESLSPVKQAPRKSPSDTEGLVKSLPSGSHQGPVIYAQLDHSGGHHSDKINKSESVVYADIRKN
UniProt Q8WV92, sequence (Q8WV92 whole entry, looked up): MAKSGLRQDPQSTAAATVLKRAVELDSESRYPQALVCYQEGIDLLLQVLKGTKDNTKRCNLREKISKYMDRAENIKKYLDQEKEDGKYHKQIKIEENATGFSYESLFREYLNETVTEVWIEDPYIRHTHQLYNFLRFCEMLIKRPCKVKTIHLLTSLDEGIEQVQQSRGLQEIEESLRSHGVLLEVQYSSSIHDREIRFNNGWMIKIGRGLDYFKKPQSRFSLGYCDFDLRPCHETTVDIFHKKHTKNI

log2 fold change, inactive:
MITD1 (UniProt Q8WV92) 0.03
LYRM4 (UniProt Q9HD34) 0.054
LSG1 (UniProt Q9H089) 0.115
MED8 isoform 2 (UniProt Q96G25) -0.005
LARP4B (UniProt Q92615) 0.026
MPDZ (UniProt O75970) -0.057
LGALS3BP (UniProt Q08380) 0.111
MCMBP (UniProt Q9BTE3) 0.039
MIPEP (UniProt Q99797) -0.016
MED17 (UniProt Q9NVC6) 0.019
MLH1 (UniProt P40692) 0.061
LIG4 (UniProt P49917) 0.066
MPZL1 (UniProt O95297) -0.02
MAPK9 (UniProt P45984) -0.005
MAP2K7 isoform 4 (UniProt O14733) 0.033
MFF isoform 2 (UniProt Q9GZY8) 0.007
LYAR (UniProt Q9NX58) -0.002
MECR (UniProt Q9BV79) -0.041
MAPKAPK3 (UniProt Q16644) 0.021
MAP3K4 (UniProt Q9Y6R4) 0.203
MAST4 (UniProt O15021) 0.073
MINDY1 isoform 3 (UniProt Q8N5J2) -0.072
LYSMD3 (UniProt Q7Z3D4) -0.022

Source: the supplement of paper PMC10849652
